Results published in PubChem BioAssay (NCATS).
Results filed as inconclusive are left out. Unmarked numbers belong to inactive results. Activity calls are given as the source filed them. The call rests on the fitted dose curve; in most records, active means well fitted cell-killing curve with a large enough effect; inconclusive means small, poorly fitted or top-dose-only effect; inactive means no such curve, though single readings can be large or run the other way.

Assay: qHTS of pediatric cancer cell lines to identify multiple opportunities for drug repurposing: Primary screen for SJ-GBM2 cells (AID 1347091)
Conditions: SJ-GBM2 viability, CellTiter-Glo luminescence, 48 h; series mostly up to 46 µM; activity change, negative = cytotoxic: at the top concentration
From the text: Drug repurposing or repositioning has been offered as a strategy for drug development in oncology programs. This approach has special potential for childhood cancers and other rare or orphan diseases, where the expected return on new drug development has been a disincentive to pharmaceuticals.
In this project we exploit the poly-pharmacology of drugs to discover new indications via phenotypic screening of a panel of 19 well-characterized cell lines derived from solid tumors seen in children and adolescents. The goal is to identify approved drugs with previously unrecognized anticancer properties that has the potential to reveal new mechanisms and biological processes involved in carcinogenesis or drug resistance. We employed a titration-based paradigm (quantitative high-throughput screening or qHTS), where all compounds were tested at multiple concentrations for their effect on cell viability. Concentration-response curves (CRCs) were derived directly from the primary screen, and both potency and efficacy values were used to identify compounds with robust bioactivity profiles. We screened the NIH Chemical Genomics Center (NCGC) Pharmaceutical Collection (NPC) and Mechanism Interrogation Plate (MIPE) small molecule collections of approved and investigational compounds against these cell lines; and measured metabolically active cells after 48 hours of compound treatment as a proxy for cell viability.
Assay Submitter: Nathalia J. Martinez, National Center for Advancing Translational Sciences, National Institutes of Health, Rockville, MD, USA; email: natalia.martinez@nih.gov
[1] Shen, M et al. Quantitative high-throughput phenotypic screening of pediatric cancer cell lines identifies multiple opportunities for drug repurposing. Oncotarget 2017 Dec 19;9(4):4758-4772. PMID 29435139.
The cells were obtained from University of North Carolina (UNC), Pediatric Preclinical Testing Program (PPT), and Coriell Institute (CI).
qHTS cell viability assay:
Cells were assayed in growth media at a density of 500-1,000 cells/well. Five microliters of cells were dispensed into 1,536-well, white, solid-bottom, TC-treated plates (Greiner Bio One) using a multidrop dispenser and incubated at 37 degrees C, 5% CO2, under a humidified atmosphere for 5 hours. Twenty-three nanoliters of compounds and controls (neutral control DMSO or positive control bortezomib at final concentration of 2.3 µM) were subsequently transferred by Kalypsys pintool. For primary screens, the MIPE collection was tested at 11-point dilutions (final concentrations range from 0.78 nM to 46 µM) and the NPC collection at 8-point dilutions (final concentrations range from 0.59 nM to 46 µM). Compounds tested in follow-up screens were assayed at 11-point dilutions. Cells were incubated for 48 hours, followed by addition of 3 uL of CellTiter-Glo (Promega). After a 15 min incubation at room temperature, samples were analyzed for luminescence intensity using a ViewLux High-throughput CCD imager equipped with clear filters.
Potency means the concentration at half of the fitted maximal effect.

Question: Which Potency does the source give for `O=C(Nc1ncc(-c2cc(C(F)F)nn2-c2c(Cl)cccc2Cl)s1)C1CC1` here?
Answer: The Potency was 0.332 µM (active).

Question: Which Potency does the source give for `Cc1ccc(NC(=O)C2(c3ccc4c(c3)OC(F)(F)O4)CC2)nc1-c1cccc(C(=O)O)c1` here?
Answer: Its Potency is 0.0372 µM (active).

Question: Which Potency does the source give for `COc1cc(C(=O)N2CCC(N3CCN(C)CC3)CC2)ccc1Nc1ncc2c(n1)N(C)c1ccccc1C(=O)N2C` here?
Answer: Its Potency is 18.7 µM (active).

Question: With `CN1CCC(CNc2ccc3ncc(-c4cccc(OC(F)(F)F)c4)n3n2)CC1` as the molecule, how does the Potency read?
Answer: The Potency was 16.6 µM (active).

Question: For `Cn1c2ccccc2c2c3c(c4c5ccccc5n(CCC#N)c4c21)CNC3=O`, which Potency is on record?
Answer: The Potency was 0.59 µM (active).

Question: Which Potency does the source give for `CC(C)(C)OC(=O)Nc1ccc(-c2cc(C(=O)NCCCCCCC(=O)NO)no2)cc1` here?
Answer: The Potency was 1.48 µM (active).

Question: Which Potency does the source give for `CC(C)c1cnn2c(NCc3ccccc3)cc(N[C@@H](CO)[C@H](O)CO)nc12` here?
Answer: Its Potency is 0.166 µM (active).

Question: Which Potency does the source give for `CN[C@H]1CCc2cc(OC)c(OC)c(OC)c2-c2ccc(OC)c(=O)cc21` here?
Answer: The Potency was 0.001 µM (active).

Question: Which Potency does the source give for `C=CC(=O)Nc1cc2c(Nc3ccc(F)c(Cl)c3)ncnc2cc1OCCCN1CCOCC1` here?
Answer: Its Potency is 16.8 µM (active).

Question: Which “activity change, negative = cytotoxic” value does the source give for `O=C(C=Cc1c(C(=O)O)[nH]c2cc(Cl)cc(Cl)c12)Nc1ccccc1` here?
Answer: Its value is 11.7%.

Question: With `O=C(O)Cn1nnc(-c2cc(N3CCC(Oc4cc(F)ccc4Br)CC3)no2)n1` as the molecule, how does the Potency read?
Answer: Its Potency is 0.469 µM (active).

Question: For `Cc1nc(N)ncc1-c1nc(N2CCOCC2)c2sc(C(C)(C)O)cc2n1`, which Potency is on record?
Answer: The Potency was 1.05 µM (active).

Question: For `CCn1cc(-c2ccnc3[nH]c(-c4cccc(CN(C)C)c4)cc23)c(-c2ccc(NC(=O)N(C)C)cc2)n1`, which Potency is on record?
Answer: The Potency was 0.0833 µM (active).

Question: For `O=C1CCC[C@@H]2[C@H]3CCC[N+]4([O-])CCC[C@@H](CN12)[C@@H]34` (stereo not given in full), which “activity change, negative = cytotoxic” value is on record?
Answer: Its value is 15.6%.

Question: Which Potency does the source give for `CC(C)c1cc(-c2n[nH]c(=O)n2-c2ccc3c(ccn3C)c2)c(O)cc1O` here?
Answer: Its Potency is 0.118 µM (active).

Question: Which Potency does the source give for `NC1(Cc2ccc(Cl)cc2)CCN(c2ncnc3[nH]ccc23)CC1` here?
Answer: The Potency was 5.26 µM (active).

Question: Which Potency does the source give for `COc1ccc2c(c1)CC[C@@H](CN(C)CC(=O)O)[C@H]2c1ccccc1` here?
Answer: The Potency was 1.18 µM (active).

Question: With `CNC(=O)c1nn(C)c2c1C(C)(C)Cc1cnc(Nc3ccc(N4CCN(C)CC4)cc3)nc1-2` as the molecule, how does the Potency read?
Answer: The Potency was 1.87 µM (active).

Question: Which Potency does the source give for `N#CCNC(=O)c1ccc(-c2ccnc(Nc3ccc(N4CCOCC4)cc3)n2)cc1` here?
Answer: The Potency was 13.2 µM (active).

Question: With `OCc1ccc(-c2ccc(-c3ccc(CO)s3)o2)s1` as the molecule, how does the Potency read?
Answer: The Potency was 16.6 µM (active).

Question: With `c1nc2nc(Nc3ccc(N4CCOCC4)cc3)nc(NC3CCCCC3)c2[nH]1` as the molecule, how does the Potency read?
Answer: Its Potency is 1.48 µM (active).

Question: For `COc1ccc(-c2cc3c(C)nc(N)nc3n(C3CCC(OCCO)CC3)c2=O)cn1` (stereo not given), which Potency is on record?
Answer: The Potency was 0.0235 µM (active).

Question: For `O=C(CCCCCCC(=O)Nc1ccc([C@H]2O[C@@H](CSc3nc(-c4ccccc4)c(-c4ccccc4)o3)C[C@@H](c3ccc(CO)cc3)O2)cc1)NO`, which Potency is on record?
Answer: Its Potency is 14.8 µM (active).

Question: For `COc1cccc2nc(-c3cccs3)nc(NN3C(=O)C=C(C)C3=O)c12`, which Potency is on record?
Answer: Its Potency is 0.935 µM (active).

Question: Which Potency does the source give for `Cc1cnc(Nc2ccc(F)cc2Cl)nc1-c1c[nH]c(C(=O)N[C@H](CO)c2cccc(Cl)c2)c1` here?
Answer: The Potency was 0.264 µM (active).

Question: With `CN1c2cc(O)c(N=NC(N)=O)cc2CC1S(=O)(=O)O` (stereo not given) as the molecule, how does the “activity change, negative = cytotoxic” value read?
Answer: Its value is 10%.

Question: Which Potency does the source give for `CC(C)(C)c1cc(NC(=O)Nc2ccc(-c3cn4c(n3)sc3cc(OCCN5CCOCC5)ccc34)cc2)no1` here?
Answer: The Potency was 14.8 µM (active).

Question: With `Cc1cc(Nc2cc(N3CCN(C)CC3)nc(C=Cc3ccccc3)n2)n[nH]1` as the molecule, how does the Potency read?
Answer: Its Potency is 13.6 µM (active).

Question: For `C1Cc2[nH]nc(-c3nn[nH]n3)c2C1`, which “activity change, negative = cytotoxic” value is on record?
Answer: Its value is 23.8%.

Question: With `COc1cc(C(C)C)c2c(c1)S(=O)(=O)N(COc1cc(=O)n3cccc(OCCN4CCCCC4)c3n1)C2=O` as the molecule, how does the Potency read?
Answer: The Potency was 26.4 µM (active).

Question: Which “activity change, negative = cytotoxic” value does the source give for `O=c1[nH]c(=O)n(C2CCCO2)cc1F` (stereo not given) here?
Answer: Its value is -0.152% [at 92.7 µM].

Question: With `C[C@H]1C[C@@H]2[C@@H]([C@@H](O)C[C@@]3(C)[C@H]2CC[C@]3(O)C(=O)CO)[C@@]2(C)C=CC(=O)C=C12` as the molecule, how does the “activity change, negative = cytotoxic” value read?
Answer: Its value is -5.18%.

Question: Which Potency does the source give for `COC(=O)Nc1ccc(-c2nc(N3CCOCC3)c3cnn(C4CCN(Cc5cccnc5)CC4)c3n2)cc1` here?
Answer: The Potency was 0.743 µM (active).

Question: For `COc1cc(OC2CCN(C)CC2)ccc1Nc1ncc2c(n1)n(C1CCCC1)c(=O)n2C`, which Potency is on record?
Answer: The Potency was 16.6 µM (active).

Question: Which Potency does the source give for `O=C(O)c1ccc2cc(-c3ccc(O)c(C45CC6CC(CC(C6)C4)C5)c3)ccc2c1` here?
Answer: The Potency was 0.148 µM (active).

Question: With `NC(=O)c1c(OCc2c(F)cc(Br)cc2F)nsc1NC(=O)NCCCCN1CCCC1` as the molecule, how does the Potency read?
Answer: Its Potency is 20.9 µM (active).

Question: Which Potency does the source give for `COc1cc(Nc2ncc(F)c(Nc3ccc4c(n3)N(COP(=O)(O)O)C(=O)C(C)(C)O4)n2)cc(OC)c1OC` here?
Answer: Its Potency is 1.48 µM (active).

Question: For `CS(=O)(=O)N1CCN(Cc2cc3nc(-c4cccc5[nH]ncc45)nc(N4CCOCC4)c3s2)CC1`, which Potency is on record?
Answer: The Potency was 0.372 µM (active).

Question: With `Cc1cn2cc(C(=O)N(C)CCO)cc(N[C@@H]3CCOc4cccc(C)c43)c2n1` as the molecule, how does the “activity change, negative = cytotoxic” value read?
Answer: The value was 34.4%.

Question: With `O=C(CCCCCCNC(=O)c1cnc(N(c2ccccc2)c2ccccc2)nc1)NO` as the molecule, how does the Potency read?
Answer: Its Potency is 5.26 µM (active).
